Results filed as inconclusive are left out. Activity calls are given as the source filed them. Unless noted, calls come from the whole dose curve; as a rule, active = well fitted curve in either direction with a large enough effect (not every such curve was filed as active); inconclusive = small, poorly fitted or top-dose-only effect, or another doubt; inactive = flat fitted curve, though single readings scatter.
What was measured:
[1] = target: Lysosomal acid glucosylceramidase (Homo sapiens) (UniProt P04062); test: Glucocerebrosidase-p2 (AID 348; in the data active = potency below about 10 µM; note: potency is the fitted concentration of half-maximal effect); conditions: purified GBA, blue fluorogenic substrate, 40 min
Chain of Lysosomal acid glucosylceramidase (Homo sapiens) (P04062 whole entry, looked up): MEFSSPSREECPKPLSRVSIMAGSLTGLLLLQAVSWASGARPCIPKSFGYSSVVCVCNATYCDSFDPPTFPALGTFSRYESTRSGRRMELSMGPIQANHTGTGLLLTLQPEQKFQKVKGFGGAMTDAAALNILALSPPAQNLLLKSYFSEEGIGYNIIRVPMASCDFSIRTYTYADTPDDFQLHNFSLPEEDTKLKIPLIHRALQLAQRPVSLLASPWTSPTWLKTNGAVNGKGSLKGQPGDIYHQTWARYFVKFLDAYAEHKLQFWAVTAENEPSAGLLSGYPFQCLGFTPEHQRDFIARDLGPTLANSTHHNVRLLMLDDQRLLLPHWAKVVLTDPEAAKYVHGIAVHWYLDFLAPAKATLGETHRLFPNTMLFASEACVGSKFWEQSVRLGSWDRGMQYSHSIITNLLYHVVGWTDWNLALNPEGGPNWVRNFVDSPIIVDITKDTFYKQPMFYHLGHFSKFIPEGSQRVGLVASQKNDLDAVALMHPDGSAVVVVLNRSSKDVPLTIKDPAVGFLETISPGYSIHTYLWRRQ
Outline: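 Compounds titrated from 0.6 nM upwards against 0.2 nM enzyme in pH 5.9 citric acid/KH2PO4, taurocholate, tween-20; blue fluorogenic substrate 80 uM, 40 min room temperature, stopped and read Ex 365/Em 440 for AC50.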

[2] = AP1 Signaling Pathway (AID 357); conditions: ME-180 AP-1-bla reporter, EGF-induced, beta-lactamase ratio, 5 h; at 7.69 µM (top of the series) unless noted;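 note: ME-180 reporter cells stimulated with EGF at its EC50 level; % is set by controls: 0 for no effect and ±100 for the full control effect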
Outline: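 Modulation of EGF-driven AP-1 transcription was assessed with a beta-lactamase reporter in ME-180 cells. Compound and EC50 EGF were co-incubated 5 hours at 37 °C before 2.5-hour CCF4 loading at room temperature and dual-emission reading.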

[3] = target: Cytochrome P450 1A2 (Homo sapiens) (UniProt P05177); test: p450-cyp1a2 (AID 410; calls by dose curve; note: potency is the fitted concentration of half-maximal effect;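 for activity change, negative = inhibition: -100% = full effect of reference inhibitor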); conditions: recombinant CYP1A2, luciferin-ME demethylation, luminescence; series mostly up to 57 µM
Chain of Cytochrome P450 1A2 (Homo sapiens) (P05177 whole entry, looked up): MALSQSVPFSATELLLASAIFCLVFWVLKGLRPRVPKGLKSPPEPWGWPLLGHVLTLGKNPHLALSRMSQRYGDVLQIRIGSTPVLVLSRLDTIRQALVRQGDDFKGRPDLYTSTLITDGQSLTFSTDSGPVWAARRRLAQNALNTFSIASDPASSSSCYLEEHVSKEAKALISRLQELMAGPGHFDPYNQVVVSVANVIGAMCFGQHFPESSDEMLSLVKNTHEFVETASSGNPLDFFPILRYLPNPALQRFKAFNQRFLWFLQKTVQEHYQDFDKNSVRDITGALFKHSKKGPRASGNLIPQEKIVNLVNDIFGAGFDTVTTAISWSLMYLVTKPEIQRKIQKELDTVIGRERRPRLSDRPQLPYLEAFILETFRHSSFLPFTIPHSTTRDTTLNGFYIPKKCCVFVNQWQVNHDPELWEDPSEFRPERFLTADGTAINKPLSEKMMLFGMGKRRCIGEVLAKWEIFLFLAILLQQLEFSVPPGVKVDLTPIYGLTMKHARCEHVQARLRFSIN
Outline: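 20nM CYP1A2 with 100uM Luciferin-ME (at Km) in 100mM KPO4; compound preincubated 10 min, NADPH regeneration added, 60 min at room temperature. Luciferin quantified by luminescence after detection reagent; normalized to 57 uM furafylline.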

[4] = NFAT Signaling Pathway (AID 444); conditions: Jurkat NFAT-bla M1, carbachol, beta-lactamase ratio, 5 h; at 7.69 µM (top of the series) unless noted;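 note: carbachol stimulus at about its EC50 of 1 µM final; % is set by controls: 0 for no effect and ±100 for the full control effect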
Outline: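 Jurkat cells with NFAT-driven β-lactamase reporter and co-expressed M1 receptor, stimulated with carbachol (final 1 uM, ~EC50), compound titration, 5 h at 37 °C. CCF4 loaded 1 h at RT; 460/530 nm ratio gave %activity and AC50.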

[5] = Stat Signaling Pathway (AID 446); conditions: ME-180 SIE beta-lactamase reporter, IL-6 stimulated, 5 h; at 7.69 µM (top of the series) unless noted;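 note: ME-180 cervical cancer cells given 40 pM IL-6 alongside compound; SIE-controlled beta-lactamase reporter measured as 460/530 nm FRET emission ratio; % is set by controls: 0 for no effect and ±100 for the full control effect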
Outline: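 Reporter line: ME-180 cervical carcinoma, SIE-beta-lactamase. Treatment: compound with 40 pM IL-6, 5 hrs, 37 C, in low-serum OPTI-MEM with 10 mM HEPES pH 7.3. Detection: 460/530 nm fluorescence.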

[6] = target: Glucocorticoid receptor (Homo sapiens) (UniProt P04150); test: GR-EFC Redistribution (AID 451; calls by dose curve; note: potency is the fitted concentration of half-maximal effect); conditions: CHO-K1 GR-EFC translocation, beta-gal luminescence, 2 h
Chain of Glucocorticoid receptor (Homo sapiens) (P04150 whole entry, looked up, the tested form may be a part): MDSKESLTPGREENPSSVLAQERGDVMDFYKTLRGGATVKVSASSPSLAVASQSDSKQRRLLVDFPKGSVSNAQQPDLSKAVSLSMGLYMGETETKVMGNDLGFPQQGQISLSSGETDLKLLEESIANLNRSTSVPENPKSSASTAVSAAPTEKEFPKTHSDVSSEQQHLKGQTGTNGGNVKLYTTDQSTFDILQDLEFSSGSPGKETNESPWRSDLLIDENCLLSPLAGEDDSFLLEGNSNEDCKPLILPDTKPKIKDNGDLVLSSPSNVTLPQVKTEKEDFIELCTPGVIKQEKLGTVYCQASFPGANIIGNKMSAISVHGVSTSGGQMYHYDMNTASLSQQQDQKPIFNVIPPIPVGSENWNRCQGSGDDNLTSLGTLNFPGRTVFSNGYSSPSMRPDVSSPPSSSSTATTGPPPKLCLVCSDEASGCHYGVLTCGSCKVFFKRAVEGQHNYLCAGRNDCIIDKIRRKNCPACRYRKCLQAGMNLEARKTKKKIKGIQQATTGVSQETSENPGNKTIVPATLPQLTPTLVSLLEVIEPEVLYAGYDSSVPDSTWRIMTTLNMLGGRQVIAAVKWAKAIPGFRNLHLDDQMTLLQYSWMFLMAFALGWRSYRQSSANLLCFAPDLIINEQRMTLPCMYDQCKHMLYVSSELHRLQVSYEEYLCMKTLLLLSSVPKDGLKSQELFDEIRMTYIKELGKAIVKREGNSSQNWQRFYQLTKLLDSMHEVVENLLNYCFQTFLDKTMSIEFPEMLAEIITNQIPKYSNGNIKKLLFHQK
Outline: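 CHO-K1 cells expressing nuclear EA and GR-ED fragments of b-gal; compounds titrated up to 46 uM final, 2 h at 37 C. GR nuclear translocation read as complemented b-gal luminescence after 1 h RT detection.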

[7] = target: Mitogen-activated protein kinase 10 (Mus musculus) (UniProt Q61831); test: JNK3 AlphaScreen Assay (AID 530); conditions: JNK3 lysate, c-Jun phosphorylation; series mostly up to 57.1 µM;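 note: kinase came from lysate of stimulated human HepG2 cells; signal reports phosphorylation of biotinylated GST-cJun 1-79 at Ser73 with 10 µM ATP; % is set by controls: 0 for no effect and ±100 for the full control effect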
Outline: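 Pre-activated (IL-1β/TNFα) JNK3 in HepG2 lysates phosphorylates biotin-GST-cJun(1-79), 10 uM ATP; anti-phospho-cJun(Ser73) AlphaScreen read at room temperature, pH 7.6 Tris buffer. Compounds pre-incubated 15 min as titrations.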

[8] = target: 3',5'-cyclic-AMP phosphodiesterase 4B (Homo sapiens) (UniProt Q07343); test: qHTS Assay for Inhibitors of PDE-IV (AID 607; active = well fitted activation curve with a large enough effect in the main read-out, with a control signal flat, not every such curve was filed as active; note: % of control where 0% means no effect); conditions: HEK293 ACTOne CNG channel cells, membrane potential fluorescence; series mostly up to 22.9 µM
Chain of 3',5'-cyclic-AMP phosphodiesterase 4B (Homo sapiens) (Q07343 whole entry, looked up): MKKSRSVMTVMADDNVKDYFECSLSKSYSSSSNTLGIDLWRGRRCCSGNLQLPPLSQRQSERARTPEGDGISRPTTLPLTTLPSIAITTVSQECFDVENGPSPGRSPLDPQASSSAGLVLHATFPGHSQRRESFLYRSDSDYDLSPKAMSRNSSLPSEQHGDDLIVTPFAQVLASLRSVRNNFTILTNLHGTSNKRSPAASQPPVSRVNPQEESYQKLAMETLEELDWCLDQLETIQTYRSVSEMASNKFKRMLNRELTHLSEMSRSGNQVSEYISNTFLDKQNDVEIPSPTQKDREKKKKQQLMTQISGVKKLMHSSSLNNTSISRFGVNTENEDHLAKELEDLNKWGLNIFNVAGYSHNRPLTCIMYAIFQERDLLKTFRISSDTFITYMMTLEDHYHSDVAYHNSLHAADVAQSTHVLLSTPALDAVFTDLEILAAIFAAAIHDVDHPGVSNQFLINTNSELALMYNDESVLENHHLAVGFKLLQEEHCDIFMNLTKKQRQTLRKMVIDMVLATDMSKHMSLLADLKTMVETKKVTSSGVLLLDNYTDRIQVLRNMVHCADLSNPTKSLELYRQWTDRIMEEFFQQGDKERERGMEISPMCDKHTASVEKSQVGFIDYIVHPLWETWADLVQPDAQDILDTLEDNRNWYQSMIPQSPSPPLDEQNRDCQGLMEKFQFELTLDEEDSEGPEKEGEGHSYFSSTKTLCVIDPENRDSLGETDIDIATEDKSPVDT
Outline: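 Cell-based read-out of cAMP via a modified cyclic nucleotide-gated channel and membrane potential dye (535/590 nm) in HEK293 cells expressing PDE4 endogenously. Compounds tested up to 22.9 uM final; 100 uM RO 20-1724 reference.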

[9] = qHTS Assay for Lipid Storage Modulators (AID 1519; calls by dose curve); conditions: Drosophila S3 cells, BODIPY lipid droplet/cell ratio, laser cytometry, cells loaded with oleic acid; for activity change, negative = inhibition: at 57.5 µM (top of the series)
Outline: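 Cells seeded at 5,000 per well were treated with compounds over a concentration series and loaded with oleic acid (400 uM, as added). Lipid droplet fluorescence (488 nm excitation, 500-530 nm channel) was read by laser-scanning cytometry and normalized to 20 uM Triacsin C.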

[10] = Primary qHTS for small molecule stabilizers of the endoplasmic reticulum resident proteome: Secreted ER Calcium Modulated Protein (SERCaMP) assay (AID 1508630; active = well fitted inhibition curve with a large enough effect; note: % is set by controls: 0 for no effect and ±100 for the full control effect); conditions: SH-SY5Y GLuc-SERCaMP (Gaussia luciferase released on ER calcium loss) secretion, thapsigargin, luminescence; series mostly up to 38.4 µM
Outline: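 GLuc-SERCaMP-expressing SH-SY5Y cells, pretreated 16 h with compound, are challenged with thapsigargin to empty ER calcium stores; after 4 h, coelenterazine is added directly to the medium and luminescence is imaged.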

[11] = target: Cytochrome P450 3A4 (Homo sapiens) (UniProt P08684); test: qHTS Assay for Inhibitors and Substrates of Cytochrome P450 3A4 (AID 884; active = well fitted inhibition curve with a large enough effect; note: % is set by controls: 0 for no effect and ±100 for the full control effect; nearly all actives have a fitted effect of over 50% in size); conditions: recombinant CYP3A4, Luciferin-PPXE luminescence; series mostly up to 57.1 µM
Chain of Cytochrome P450 3A4 (Homo sapiens) (P08684 whole entry, looked up): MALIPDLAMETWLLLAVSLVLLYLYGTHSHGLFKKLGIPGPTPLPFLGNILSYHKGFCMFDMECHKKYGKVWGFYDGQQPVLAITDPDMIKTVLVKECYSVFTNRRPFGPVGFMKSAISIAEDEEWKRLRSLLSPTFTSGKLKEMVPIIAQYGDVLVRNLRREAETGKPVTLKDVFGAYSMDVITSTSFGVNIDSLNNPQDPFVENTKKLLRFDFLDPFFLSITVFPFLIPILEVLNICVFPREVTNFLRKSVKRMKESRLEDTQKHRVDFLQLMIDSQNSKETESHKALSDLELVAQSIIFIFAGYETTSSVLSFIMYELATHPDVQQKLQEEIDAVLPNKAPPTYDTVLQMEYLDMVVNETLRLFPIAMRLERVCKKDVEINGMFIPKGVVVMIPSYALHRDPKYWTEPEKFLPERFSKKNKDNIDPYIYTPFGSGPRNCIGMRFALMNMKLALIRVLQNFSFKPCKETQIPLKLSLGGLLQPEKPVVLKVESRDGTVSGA
Outline: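 20 nM human CYP3A4 with 25 uM Luciferin-PPXE (at KM) in 200 mM KPO4, preincubated 10 min with compound; NADPH regeneration started a 60 min RT reaction. Luciferin detected by luminescence, normalized to 57 uM ketoconazole as full inhibition.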

[12] = target: Cytochrome P450 2C9 (Homo sapiens) (UniProt P11712); test: qHTS Assay for Inhibitors and Substrates of Cytochrome P450 2C9 (AID 883; active = well fitted inhibition curve with a large enough effect; note: % is set by controls: 0 for no effect and ±100 for the full control effect; nearly all actives have a fitted effect of over 60% in size); conditions: recombinant CYP2C9, luciferin-H luminescence, 60 min; series mostly up to 57.1 µM
Chain of Cytochrome P450 2C9 (Homo sapiens) (P11712 whole entry, looked up): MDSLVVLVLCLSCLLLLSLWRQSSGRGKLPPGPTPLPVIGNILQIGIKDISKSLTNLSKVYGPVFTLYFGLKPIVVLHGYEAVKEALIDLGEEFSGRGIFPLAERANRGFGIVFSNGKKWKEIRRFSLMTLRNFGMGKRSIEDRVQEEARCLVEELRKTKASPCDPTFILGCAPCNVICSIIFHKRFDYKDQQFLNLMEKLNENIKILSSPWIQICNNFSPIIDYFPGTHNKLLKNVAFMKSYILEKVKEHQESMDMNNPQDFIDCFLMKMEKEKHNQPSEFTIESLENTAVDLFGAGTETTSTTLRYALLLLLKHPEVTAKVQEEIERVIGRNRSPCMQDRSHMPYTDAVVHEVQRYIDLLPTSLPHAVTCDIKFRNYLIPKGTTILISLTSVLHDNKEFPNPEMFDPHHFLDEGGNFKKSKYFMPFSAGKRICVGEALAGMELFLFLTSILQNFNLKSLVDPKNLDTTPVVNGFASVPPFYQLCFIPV
Outline: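 10nM CYP2C9 + 100uM Luciferin-H (=KM), 25mM KPO4; cpd 10 min 37C; NADPH regen, 60 min 37C; stop/detect with P450 Glo-Buffer 20 min; luminescence. Norm. to 57uM sulphaphenazole as full inhibition.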

[13] = measured here: cell count channel max response
[14] = measured here: lipid channel max response

COC(=O)N1CCC2(CCN(C(=O)NC(C)C)CC2)CC1
active: Potency [3] 20 µM
inactive: Potency [1] > 11.4 µM | activity change, negative = inhibition [2] -1.37% | activity change, negative = inhibition [4] -29.8% | activity, negative = inhibition [5] -1.69% | Potency [6] > 46 µM | outcome [7] | Potency [8] | activity change, negative = inhibition [9] 2.86% | Potency [10]
7.58%: max response [9, 13]
13.7%: max response [9, 14]

COCC(=O)N1CCC2(CC1)CCN(C(=O)Nc1cccc(F)c1)CC2
inactive: Potency [1] > 11.4 µM | activity change, negative = inhibition [2] 5.9% | Potency [3] | activity change, negative = inhibition [4] 3.94% | activity, negative = inhibition [5] -5.26% | Potency [6] > 46 µM | outcome [7] | Potency [8] | activity change, negative = inhibition [9] 0.649% | Potency [10]
10.1%: max response [9, 13]
10.7%: max response [9, 14]

CC(=O)N1CCC2(CCN(Cc3ccncc3)CC2)CC1
inactive: Potency [1] > 11.4 µM | activity change, negative = inhibition [2] 5.96% | Potency [3] | activity change, negative = inhibition [4] -0.25% | activity, negative = inhibition [5] -6.6% | Potency [6] > 46 µM | outcome [7] | Potency [8] | activity change, negative = inhibition [9] 2.82% | Potency [10]
14.4%: max response [9, 14]
7.01%: max response [9, 13]

CC(=O)N1CCC[C@@]2(CCN(c3ncccn3)C2)C1
25.4%: max response [9, 14]
18.6%: max response [9, 13]
inactive: Potency [1] > 11.4 µM | activity change, negative = inhibition [2] 2.25% | Potency [3] | activity change, negative = inhibition [4] 13.2% | activity, negative = inhibition [5] -10.4% | Potency [6] > 46 µM | outcome [7] | Potency [8] | activity change, negative = inhibition [9] 2.8% | Potency [10]

COc1ccc(NC(=O)N2CCC3(CC2)CCN(C(=O)c2cnccn2)CC3)cc1
inactive: Potency [1] > 11.4 µM | activity change, negative = inhibition [2] -11.1% | activity change, negative = inhibition [4] 9.86% | activity, negative = inhibition [5] 0.353% | Potency [6] > 46 µM | outcome [7] | Potency [8] | activity change, negative = inhibition [9] 7.44% | Potency [10]
18.9%: max response [9, 14]
active: Potency [3] 10 µM
7.1%: max response [9, 13]

O=C(c1csnn1)N1CCC2(CCCN(Cc3cc(C(F)(F)F)cc(C(F)(F)F)c3)C2)CC1
active: Potency [3] 12.6 µM
inactive: Potency [1] > 11.4 µM | activity change, negative = inhibition [2] 10.6% | activity change, negative = inhibition [4] 10.5% | activity, negative = inhibition [5] 3.73% | Potency [6] > 46 µM | outcome [7] | Potency [8] | activity change, negative = inhibition [9] -5.5% | Potency [10]
17.2%: max response [9, 14]
21.4%: max response [9, 13]

Cc1noc(C)c1C(=O)N1CCC[C@@]2(CCN(c3ncccn3)C2)C1
6.75%: max response [9, 14]
inactive: Potency [1] > 11.4 µM | activity change, negative = inhibition [2] 2.18% | Potency [3] | activity change, negative = inhibition [4] 7.6% | activity, negative = inhibition [5] -3.95% | Potency [6] > 46 µM | outcome [7] | Potency [8] | activity change, negative = inhibition [9] -1.94% | Potency [10]
7.95%: max response [9, 13]

Cc1noc(C)c1C(=O)N1CCC2(CC1)CN(c1ccccc1)C2
inactive: Potency [1] > 11.4 µM | activity change, negative = inhibition [2] -19.3% | Potency [3] | activity change, negative = inhibition [4] 3.6% | activity, negative = inhibition [5] -19% | Potency [6] > 46 µM | outcome [7] | Potency [8] | activity change, negative = inhibition [9] 4.6% | Potency [10]
-4.97%: max response [9, 13]
1.75%: max response [9, 14]

COC(=O)N1CCC2(CC1)CN(C(=O)Nc1cccc(C#N)c1)C2
8.67%: max response [9, 14]
inactive: Potency [1] > 11.4 µM | activity change, negative = inhibition [2] 2.52% | Potency [3] | activity change, negative = inhibition [4] 6.57% | activity, negative = inhibition [5] -1.88% | Potency [6] > 46 µM | outcome [7] | Potency [8] | activity change, negative = inhibition [9] 4.73% | Potency [10]
-0.334%: max response [9, 13]

CC(C)NC(=O)N1CCC2(CC1)CCN(S(C)(=O)=O)CC2
6.33%: max response [9, 13]
5.94%: max response [9, 14]
inactive: Potency [1] > 11.4 µM | activity change, negative = inhibition [2] -12.4% | Potency [3] | activity change, negative = inhibition [4] 6.9% | activity, negative = inhibition [5] 4.06% | Potency [6] > 46 µM | outcome [7] | Potency [8] | activity change, negative = inhibition [9] -0.0632% | Potency [10]

O=C(c1cc(C(F)(F)F)cc(C(F)(F)F)c1)N1CCC2(CCN(Cc3nccs3)CC2)CC1
21.6%: max response [9, 14]
inactive: Potency [1] > 11.4 µM | activity change, negative = inhibition [2] -2.3% | Potency [3] | activity change, negative = inhibition [4] -17.7% | activity, negative = inhibition [5] -29.1% | Potency [6] > 46 µM | outcome [7] | Potency [8] | Potency [11] | activity change, negative = inhibition [9] 1.84% | Potency [10]
16.9%: max response [9, 13]

CS(=O)(=O)N1CCC2(CCN(c3ccccc3)CC2)CC1
20.7%: max response [9, 13]
29.9%: max response [9, 14]
inactive: Potency [1] > 11.4 µM | activity change, negative = inhibition [2] 0.201% | Potency [3] | activity change, negative = inhibition [4] -7.56% | activity, negative = inhibition [5] -0.282% | Potency [6] > 46 µM | outcome [7] | Potency [8] | Potency [12] | activity change, negative = inhibition [9] 5.49% | Potency [10]

Cc1noc(C)c1C(=O)N1CCC2(CC1)CN(C(=O)Nc1cccc(F)c1)C2
-0.901%: max response [9, 14]
inactive: Potency [1] > 11.4 µM | activity change, negative = inhibition [2] 6.42% | Potency [3] | activity change, negative = inhibition [4] 19.9% | activity, negative = inhibition [5] 0.457% | Potency [6] > 46 µM | outcome [7] | Potency [8] | activity change, negative = inhibition [9] 1.43% | Potency [10]
-7.63%: max response [9, 13]

COCC(=O)N1CCC[C@@]2(CCN(c3ncccn3)C2)C1
inactive: Potency [1] > 11.4 µM | activity change, negative = inhibition [2] -8.65% | Potency [3] | activity change, negative = inhibition [4] -4.08% | activity, negative = inhibition [5] -2.01% | Potency [6] > 46 µM | outcome [7] | Potency [8] | activity change, negative = inhibition [9] -2.11% | Potency [10]
20.3%: max response [9, 14]
19.1%: max response [9, 13]

Reference: PubChem BioAssay (NCATS)
